Common to all, as to experiment: NCI-60 one-dose screen, 48 h (100 = growth as untreated, 0 = no growth, -100 = all killed)
For one assay, the system named is SK-MEL-2 melanoma. Particulars: 10 µM.
A further assay has as its system EKVX NSCLC. The settings on record: 10 µM unless noted.
For another assay, the system named is SN12C renal. The settings on record: 10 µM unless noted.
The next assay concerns TK-10 renal. Particulars: 10 µM unless noted.
A further assay has as its system ACHN renal. The settings on record: 10 µM unless noted.
In another assay the test system is CAKI-1 renal. Particulars: 10 µM unless noted.
Another assay relates to CCRF-CEM leukemia. Particulars: 10 µM unless noted.
Another assay relates to MOLT-4 leukemia. Particulars: 10 µM unless noted.
For a further assay, the system named is SR leukemia. The settings on record: 10 µM unless noted.
A further assay has as its system OVCAR-8 ovarian. The settings on record: 10 µM unless noted.
The test system of a further assay is OVCAR-5 ovarian. Particulars: 10 µM unless noted.
A further assay concerns OVCAR-4 ovarian. The settings on record: 10 µM unless noted.
The next assay relates to SK-OV-3 ovarian. The settings on record: 10 µM unless noted.
A further assay deals with IGROV1 ovarian. The settings on record: 10 µM unless noted.
For a further assay, the system named is OVCAR-3 ovarian. The settings on record: 10 µM unless noted.
Another assay relates to NCI/ADR-RES ovarian. Particulars: 10 µM unless noted.
In the next assay the test system is UO-31 renal. Particulars: 10 µM unless noted.
The next assay deals with A498 renal. The settings on record: 10 µM unless noted.
The test system of a further assay is RPMI-8226 leukemia. Particulars: 10 µM unless noted.
Another assay concerns HS 578T breast. The settings on record: 10 µM.

The text below walks through data of PubChem BioAssay (NCI).

Compounds without any hit were thinned out: in the full panel of roughly 83,000, 20% have a hit.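 For each line, cells grew in 96-well plates with the test compound present at a single concentration for 48 hours.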 Unmarked numbers belong to inactive results. Activity calls are given as the source filed them. Rule for the calls: active = growth percent below 10; inactive = the rest.

For the compound `ClCc1ccc(-c2ccc(Cn3cnc4nc(Cl)nc(Cl)c43)cc2)cc1`, the growth in the assay with SK-MEL-2 melanoma is 65.8%; with EKVX NSCLC it was 82.7%; with SN12C renal, -29.8% (active); in the assay with TK-10 renal, -28.4% (active); in the assay on ACHN renal, 5.65% (active); in the assay with CAKI-1 renal, -93.6% (active). Also, the growth was -48.5% (active) in the assay with CCRF-CEM leukemia; -42.5% (active) in the assay with MOLT-4 leukemia; -37.1% (active) in the assay with SR leukemia; -72.1% (active) in the assay with OVCAR-8 ovarian; -11.1% (active) in the assay with OVCAR-5 ovarian; 46.6% in the assay on OVCAR-4 ovarian. Besides, the growth was 72.5% with SK-OV-3 ovarian, 21% with IGROV1 ovarian, -77.6% (active) with OVCAR-3 ovarian and 24.8% in the assay on NCI/ADR-RES ovarian.

Regarding `CCN(CC)CCCC(C)Nc1cc(-c2ccc(C(F)(F)F)cc2)c(C#N)c2nc3ccccc3n12` (centres undefined), the growth is 79.3% in the assay on SK-MEL-2 melanoma; 35.6% with EKVX NSCLC; -76.5% (active) in the assay on UO-31 renal; 68.2% with TK-10 renal; -65.2% (active) in the assay with ACHN renal; 52.2% with CAKI-1 renal. The growth was 87.5% in the assay on A498 renal; -7.3% (active) in the assay with CCRF-CEM leukemia; -28.2% (active) in the assay on MOLT-4 leukemia; -17.4% (active) with SR leukemia; -19.9% (active) in the assay on RPMI-8226 leukemia; 11.8% in the assay with OVCAR-8 ovarian. Moreover, the growth with OVCAR-5 ovarian was 11.7%; in the assay with OVCAR-4 ovarian, -27.9% (active); in the assay with SK-OV-3 ovarian it was 74.3%; in the assay on IGROV1 ovarian, 26.1%; with OVCAR-3 ovarian, 93.5%; with HS 578T breast, -19.1% (active). Besides, in the assay on NCI/ADR-RES ovarian, the growth is 32.2%.

On to `CCN1CCN(c2nc(C)cc(N(CCCNc3ccnc4cc(Cl)ccc34)Cc3ccc4c(c3)OCO4)n2)CC1`, for which the growth in the assay with SK-MEL-2 melanoma is -60.1% (active); with EKVX NSCLC, 35.8%; with SN12C renal it was 30.1%; in the assay with UO-31 renal it was -86.8% (active); in the assay with ACHN renal, -25% (active); in the assay with A498 renal it was -27.7% (active). Also, the growth in the assay with CCRF-CEM leukemia is -13.5% (active); in the assay with MOLT-4 leukemia, -14.1% (active); with SR leukemia it was -45.2% (active); with RPMI-8226 leukemia, -41.9% (active); in the assay on OVCAR-8 ovarian, -12.4% (active); with OVCAR-5 ovarian, 51.6%. Besides, the growth with OVCAR-4 ovarian was 2.74% (active); with SK-OV-3 ovarian, 33.3%; with IGROV1 ovarian, 0.209% (active); in the assay on OVCAR-3 ovarian, -28.3% (active); in the assay on HS 578T breast, -44.8% (active); in the assay with NCI/ADR-RES ovarian, 30.2%.

For `COc1ccc(C2OC(c3cc(-c4cc5ccccc5o4)nn3-c3ccccc3)=NN2C(C)=O)cc1` (centres undefined), the growth with SK-MEL-2 melanoma is 94.5%; in the assay with EKVX NSCLC, 94.5%; with SN12C renal, 93.2%; in the assay on CAKI-1 renal, 100%; in the assay with MOLT-4 leukemia it was 83%; in the assay with SR leukemia, 93.1%. The growth in the assay with RPMI-8226 leukemia was 101%; in the assay on OVCAR-8 ovarian, 99.5%; in the assay with OVCAR-5 ovarian it was 94%; in the assay on OVCAR-4 ovarian, 96.3%; in the assay on SK-OV-3 ovarian, 103%; in the assay with IGROV1 ovarian, 89.4%. In addition, the growth in the assay with OVCAR-3 ovarian was 95.3%; with NCI/ADR-RES ovarian it was 92.2%.

For the compound `Cc1cc(N2CCOCC2)nc(N(CCNc2ccnc3cc(Cl)ccc23)Cc2cccs2)n1`, the growth in the assay on SK-MEL-2 melanoma was -39.4% (active); in the assay on EKVX NSCLC it was 51.5%; in the assay with UO-31 renal, -8.69% (active); in the assay with TK-10 renal it was 19.4%; with ACHN renal it was 1.88% (active); in the assay on A498 renal, 22.8%. The growth with CCRF-CEM leukemia was 6.42% (active); in the assay on MOLT-4 leukemia, -9.25% (active); with SR leukemia it was -13% (active); with RPMI-8226 leukemia it was -11.9% (active); in the assay on OVCAR-8 ovarian, 8.53% (active); in the assay with OVCAR-5 ovarian, 83.2%. The growth is 14.2% in the assay with OVCAR-4 ovarian; 61.5% in the assay on SK-OV-3 ovarian; 35.1% in the assay with IGROV1 ovarian; -73.9% (active) in the assay with OVCAR-3 ovarian; 5.37% (active) in the assay on HS 578T breast; 34.1% in the assay with NCI/ADR-RES ovarian.

For `N#Cc1c(NC(=O)c2ccco2)[n+]([O-])c2cc(F)c(F)cc2[n+]1[O-]`, the growth with SK-MEL-2 melanoma was 97.2%; in the assay with EKVX NSCLC, 109%; in the assay on SN12C renal it was 94.9%; in the assay on TK-10 renal it was 80.2%; in the assay on ACHN renal it was 97.8%; with CAKI-1 renal, 66.7%. The growth in the assay with CCRF-CEM leukemia is 67.2%; in the assay on MOLT-4 leukemia, 75%; in the assay with SR leukemia, 8.42% (active); in the assay with OVCAR-8 ovarian, 38.9%; with OVCAR-5 ovarian, 119%; in the assay on OVCAR-4 ovarian it was 89.7%. Moreover, the growth in the assay on SK-OV-3 ovarian was 99.4%; in the assay with IGROV1 ovarian, 29.6%; with OVCAR-3 ovarian, 102%; in the assay on NCI/ADR-RES ovarian it was 112%.

As for `Cc1sc2c(c1C)c(=O)nc1c(-c3nc4ccccc4s3)n[nH]n12`, the growth in the assay on SK-MEL-2 melanoma was 95.2%; in the assay on EKVX NSCLC, 81.9%; with UO-31 renal, 73.7%; with TK-10 renal, 140%; in the assay with A498 renal, 101%; in the assay with CCRF-CEM leukemia it was 89.2%. The growth in the assay with MOLT-4 leukemia was 94.5%; in the assay with SR leukemia it was 88.5%; in the assay with RPMI-8226 leukemia it was 87.9%; in the assay on OVCAR-8 ovarian, 97.9%; in the assay on OVCAR-5 ovarian, 110%; in the assay with OVCAR-4 ovarian, 99.6%. The growth was 91.4% in the assay with SK-OV-3 ovarian; 94.2% in the assay on IGROV1 ovarian; 98.2% in the assay on OVCAR-3 ovarian; 93.3% with HS 578T breast; 93.7% with NCI/ADR-RES ovarian.

Consider `C=C1C(=O)O[C@H]2[C@H]1CC/C(C=Nc1c(N)cc(C(F)(F)F)cc1C(F)(F)F)=C\CC[C@@]1(C)O[C@@H]21`, for which the growth is -39.1% (active) with SK-MEL-2 melanoma; -36.2% (active) in the assay on EKVX NSCLC; -89.8% (active) in the assay with UO-31 renal; -41% (active) with TK-10 renal; -89.4% (active) in the assay on ACHN renal; -59.3% (active) with CAKI-1 renal. Moreover, the growth in the assay with A498 renal is 34.8%; in the assay on CCRF-CEM leukemia it was 4.15% (active); in the assay with MOLT-4 leukemia, -13.5% (active); in the assay with SR leukemia, 0.897% (active); with RPMI-8226 leukemia, -18.7% (active); in the assay with OVCAR-8 ovarian, 4.81% (active). Further, the growth is -9.13% (active) with OVCAR-5 ovarian; -71.6% (active) with OVCAR-4 ovarian; 48.8% in the assay with SK-OV-3 ovarian; -46.3% (active) in the assay with IGROV1 ovarian; -93.8% (active) with OVCAR-3 ovarian; 16.7% in the assay with HS 578T breast. In addition, the growth in the assay on NCI/ADR-RES ovarian was -23.1% (active).

Consider `CCN(CC)C(=O)C[N+](C)(C)CCOC(c1ccccc1)c1ccccc1`, for which the growth in the assay with SK-MEL-2 melanoma is 103%; in the assay with EKVX NSCLC it was 100%; in the assay with SN12C renal, 106%; in the assay on UO-31 renal it was 93.4%; in the assay with ACHN renal, 111%; in the assay on A498 renal, 114%. Further, the growth with CCRF-CEM leukemia was 112%; in the assay on MOLT-4 leukemia, 103%; in the assay with SR leukemia, 108%; in the assay with OVCAR-8 ovarian, 110%; with OVCAR-5 ovarian, 100%; in the assay on OVCAR-4 ovarian, 89.5%. Also, the growth in the assay with SK-OV-3 ovarian was 107%; in the assay with IGROV1 ovarian it was 102%; with OVCAR-3 ovarian, 103%; in the assay with HS 578T breast, 112%; with NCI/ADR-RES ovarian, 99.1%.
